From the supplement of paper PMC13380429

System: Vero E6 infected with SARS-CoV-2
Assay: inhibition of SARS-CoV-2 cytopathic effect; higher = more antiviral protection, active = above 15
Conditions: 48 h

Measured: inhibition of SARS-CoV-2 cytopathic effect

C[N+]12CCC(CC1)C(OC(=O)C(O)(c1ccccc1)c1ccccc1)C2 (stereo not given) [clidinium]
inactive: 1 nM -2.04% | 8.33 nM 1.76% | 100 nM -0.23% | 833.33 nM 0.86% | 10000 nM -1.97%

CC[C@@H]1C(=O)N(C)c2cnc(Nc3ccc(C(=O)N[C@H]4CC[C@H](N5CCN(CC6CC6)CC5)CC4)cc3OC)nc2N1C(C)C [volasertib]
inactive: 1 nM 4.01% | 8.33 nM -1.24% | 100 nM -0.02% | 833.33 nM -9.3% | 10000 nM -14.9%

CC(C(=O)O)c1cccc(C(=O)c2ccccc2)c1 (stereo not given) [ketoprofen]
inactive: 1 nM -0.91% | 8.33 nM -0.62% | 100 nM -0.91% | 833.33 nM -0.03% | 10000 nM -0.97%

CC(=O)[C@H]1CC[C@H]2[C@@H]3C[C@H](C)C4=CC(=O)CC[C@]4(C)[C@H]3[C@@H](O)C[C@]12C [medrysone]
inactive: 1 nM -0.04% | 8.33 nM 1.55% | 100 nM -1.22% | 833.33 nM 0.73% | 10000 nM 3.22%

COC(=O)c1ccc2c(c1)nc(NC(=O)c1ccccc1)n2CCCc1ccccc1
inactive: 1 nM -0.52% | 8.33 nM -1.27% | 100 nM -1.28% | 833.33 nM -5.07% | 10000 nM -1.86%

CC(C[N+](C)(C)C)OC(N)=O (stereo not given) [bethanechol]
inactive: 1 nM -5.4% | 8.33 nM 2.96% | 100 nM -4.87% | 833.33 nM -5.89% | 10000 nM -6.25%

CCC(NC(C)C)C(O)c1ccc(O)c(O)c1 (stereo not given) [isoetharine]
inactive: 1 nM -0.44% | 8.33 nM 0.06% | 100 nM -2.12% | 833.33 nM -0.61% | 10000 nM 1.5%

CCOC(=O)c1c(/C(C#N)=C\N)c2ccc(Cl)c(Cl)c2n1C
inactive: 1 nM -0.1% | 8.33 nM 0.69% | 100 nM 0.36% | 833.33 nM 0.1% | 10000 nM -2.18%

NS(=O)(=O)c1cc2c(cc1C(F)(F)F)NC(Cc1ccccc1)NS2(=O)=O (stereo not given) [bendroflumethiazide]
inactive: 1 nM -0.89% | 8.33 nM -3.12% | 100 nM -0.42% | 833.33 nM -1.39% | 10000 nM 0.82%

CN(C)CC/C=C1/c2ccccc2COc2ccccc21 [doxepin]
inactive: 1 nM -0.79% | 8.33 nM 1.36% | 100 nM 1.85% | 833.33 nM -1.94% | 10000 nM -2.1%

O=C(O)P(=O)(O)O [foscarnet]
inactive: 1 nM 3.44% | 8.33 nM 3.89% | 100 nM 2.56% | 833.33 nM 0.33% | 10000 nM 0.71%

CSc1ccccc1Nc1nc(N2CCNCC2)nc2c(NCC3CC3)ncnc12
inactive: 1 nM 1.44% | 8.33 nM 1.6% | 100 nM 1.17% | 833.33 nM 0.92% | 10000 nM -33.2%

CCCc1c2oc(C(=O)O)cc(=O)c2cc2c(=O)cc(C(=O)O)n(CC)c12 [nedocromil]
inactive: 1 nM 2.42% | 8.33 nM 1.24% | 100 nM 0.71% | 833.33 nM 1.06% | 10000 nM 0.79%

CCOC(=O)c1ncc2[nH]c3cccc(OC(C)C)c3c2c1C
inactive: 1 nM 2.48% | 8.33 nM -1.73% | 100 nM 3.11% | 833.33 nM 5.05% | 10000 nM 7.71%

CC[C@H]1OC(=O)C[C@@H](O)[C@H](C)[C@@H](O[C@@H]2O[C@H](C)C[C@H](N(C)C)[C@H]2O)[C@@H](CC=O)C[C@@H](C)C(=O)/C=C/[C@]2(C)O[C@H]2[C@@H]1C [rosamicin]
inactive: 1 nM 1.84% | 8.33 nM 0.4% | 100 nM -1.22% | 833.33 nM 2.62% | 10000 nM 9.6%

O=C(Nc1ccncc1)C(=O)c1cn(Cc2ccc(Cl)cc2)c2ccccc12 [indibulin]
inactive: 1 nM 1.08% | 8.33 nM 1.94% | 100 nM 0.77% | 833.33 nM 0.68% | 10000 nM -6.21%

CC(C)CCN1c2nc(Nc3cc(F)c(O)c(F)c3)ncc2N(C)C(=O)[C@@H]1C
inactive: 1 nM -1.15% | 8.33 nM -2.75% | 100 nM -6.09% | 833.33 nM -0.02% | 10000 nM 8.71%

Nc1nc(=O)n([C@@H]2CS[C@H](CO)O2)cc1F [emtricitabine]
inactive: 1 nM -0.33% | 8.33 nM -2.03% | 100 nM 4.2% | 833.33 nM -0.69% | 10000 nM -0.34%
